Screening results deposited in PubChem BioAssay by several laboratories.
CaV13 FRET inh – Disruptors of the CACNA1D IQ motif to Ca2+-dependent inactivation inhibitor domain association, primary screening, Förster resonance energy transfer in intact living …; 340,000 tested, 0.098% active; AID 743397; inhibition, % at 12.3 µM; HEK cells, CFP/YFP FRET ICDI-IQ, plate reader, 10 min; percent FRET-ratio fall versus neutral wells;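 active means mean replicate inhibition of at least 30% and at least 1% of replicates passing that level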;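 further: 0% = median of the neutral control wells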
ABCB6 inh MLPCN – blocks the human ABCB6 transporter | K562-ABCB6 porphyrin accumulation, flow cytometry, 1 h; active compounds read low | Q9NP58 | fluorescence ratio to DMSO, % at 10 µM | 360,000 tested, 0.19% active | AID 602162;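 active means fluorescence ratio to DMSO below 75%, the collection mean minus 3 SD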;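 further: signal is porphyrin accumulated inside mitochondria; 100% equals median channel fluorescence of DMSO control wells; lower ratio means ABCB6 inhibition with less porphyrin fluorescence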
Exocytosis inh – lytic granule exocytosis inhibition; 360,000 tested, 0.66% active; AID 651702; inhibition, % at 10 µM; TALL-104 LAMP-1 surface exposure, flow cytometry; cells stimulated with thapsigargin and PMA;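 active means inhibition above about 55%, limit read from the data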
VLA-4 inh – inhibition in a human VLA-4 binding assay; P13612; VLA-4 expressing cells, ligand binding flow cytometry; inhibition, % (about 7 µM as worked out from the volumes in the protocol); 330,000 tested, 0.2% active; in the data active means inhibition above about 50%
Exocytosis CP01 – lytic granule exocytosis inhibition | shares compounds with Exocytosis inh | TALL-104 cells, LAMP-1 externalization, flow cytometry; stimulated with PMA plus thapsigargin | inhibition, % at 10 µM | 1,500 tested, 11% active | AID 651954; in the data active means inhibition above about 60%;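 further: 0% = stimulated vehicle wells and 100% = unstimulated wells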
Active calls of the source: *; i = inactive; nt = not tested or not shown; ! = a repeat was not active. A selection: hits, their analogues and other compounds. The true share with any hit is near 1.1%.

SMILES	CaV13 FRET inh	ABCB6 inh MLPCN	Exocytosis inh	VLA-4 inh	Exocytosis CP01
O=S(=O)(CC(CN1CCCCC1)N1CCCCC1)c1ccc2ccccc2c1 (stereo not given)	-6	97	68*	nt	7
S=c1nccc(-c2ccc3c(c2)CCO3)[nH]1	-5	103	59*	7	-12
CCOC(=O)N1CCN(S(=O)(=O)c2ccc(C(=O)Nc3nc4ccccc4s3)cc2)CC1	-10	84	100*	-7	-10
COc1ccc(OC)c(-c2csc(NC(=O)c3ccc(F)cc3)n2)c1	0	102	80*	7	-4
CCN1C(c2ccccc2)C(C)C(=O)C(C)C1c1ccccc1 (stereo not given)	nt	99	58*	19	-2
CCn1c(SCC(=O)NCc2ccco2)nnc1-c1ccncc1	nt	nt	nt	6	nt
COc1ccc(NS(=O)(=O)c2ccc(C(=O)N3CCC(C)CC3)cc2)cc1	-7	101	14	-4	nt
C=CCc1ccc(OCC(O)CN2CCC(Cc3ccccc3)CC2)c(OC)c1 (stereo not given)	-7	101	56*	6	-9
COC(=O)[C@H](Cc1c[nH]c2ccccc12)NC(=O)CCCc1c[nH]c2ccccc12	-14	94	74*	16	-12
Cc1ccc(S(=O)(=O)CCC(=O)OCc2ccc(Cl)c(Cl)c2)cc1	-5	99	1	-13	nt
CCOC(=O)N1CCN(C(=O)C[C@H]2C[C@@]3(C(=O)OC)C(=C[C@H](C(C)(C)C)O[C@@H]3C)N(Cc3ccccc3)C2=O)CC1	-8	nt	nt	nt	nt
CCOC(=O)C1(CCOc2ccccc2)CCN(Cc2cc(OC)ccc2OC)CC1	16	97	84*	7	-7
C[C@@H]1ON(C)[C@H]2C[C@H]3c4[nH]c5c(-c6ccc(F)cc6)cccc5c4CCN3C(=O)[C@@H]12	-4	nt	nt	nt	nt
O=C(CN1CCC(C(=O)c2ccc3c(c2)OCCO3)CC1)Nc1ccccc1C(F)(F)F	-7	95	88*	0	-3
Cc1ccc2sc(N(CCCN(C)C)C(=O)c3ccc(S(=O)(=O)N(C)Cc4ccccc4)cc3)nc2c1C	-5	98	66*	14	58
CCOc1cccc2sc(N(CCCN(C)C)C(=O)c3ccc(S(=O)(=O)N(CC)Cc4ccccc4)cc3)nc12	-4	100	64*	16	60*
O=C(NCc1cccnc1)/C(=C/c1ccc(-c2cccc(Cl)c2)o1)S(=O)(=O)c1ccccc1	nt	88	7	7	nt
CCCS(=O)(=O)Nc1ccc(Nc2c3ccccc3nc3ccccc23)c(OC)c1	-5	i	78*	nt	89*
CCCCC(=O)N1C/C=C\C(c2ccc(OC)cc2)N(Cc2ccc(F)cc2)C(=O)C1 (stereo not given)	-12	95	-9	-8	nt
CC(Nc1nc(N2CCNCC2)nc2ccccc12)c1ccccc1 (stereo not given)	-11	101	87*	5	79*
CCc1c(-c2ccccc2F)ncn1CCc1ccccc1OC	-5	nt	nt	nt	nt
Cc1ccc(CNc2oc(COc3ccccc3Cl)nc2C#N)cc1	-6	92	-9	7	nt
COC(C/C=C/[C@H](O)[C@@H](C)OCc1ccccc1)OC	-12	99	96*	41	-5
COC(=O)C1=C(C)N(C)C(=NCc2cccc(C(F)(F)F)c2)NC1c1ccc(F)cc1 (stereo not given)	-4	nt	nt	nt	nt
O=C(C(=O)N1CCC(CNC(=O)c2ccccc2F)CC1)c1cc2ccccc2o1	-8	nt	nt	nt	nt
SMILES	CaV13 FRET inh	ABCB6 inh MLPCN	Exocytosis inh	VLA-4 inh	Exocytosis CP01
CCc1ccc(NC(=O)NCC2CCN(Cc3cccc(Cl)c3)CC2)cc1	-20	98	61*	10	-4
CC(C)c1[nH]nc2c1C(c1cccc(C(F)(F)F)c1)N(Cc1ccccc1)C2=O (stereo not given)	-5	nt	nt	nt	nt
COc1ccc(Cl)c(-c2cc(C(=O)NCc3ccc(C(F)(F)F)cc3)[nH]n2)c1	-6	98	97*	nt	64*
CCN(CC)S(=O)(=O)c1cc(NC(=O)CNc2cccc(S(=O)(=O)N3CCOCC3)c2)ccc1C	-1	85	57*	-10	-5
CCOC(=O)C1(CCOc2ccccc2)CCN(Cc2ccc(O)c(Cl)c2)CC1	-4	97	3	5	nt
O=C(CSc1nn(-c2ccccc2)c(=S)s1)Nn1cnnc1	-2	101	-1	1	nt
